# This is a sample that favours compounds with a hit; in the whole collection about 8.1% have one here.
# KB-3-1 cytotox – KB-3-1 parental cell cytotoxicity | KB-3-1 viability, CellTiter-Glo ATP luminescence, 72 h | Potency, µM (titrated, usually from 46.1 µM), hits mostly cytotoxic | 1.4% of 400,000 active | AID 1347075; note: nearly all actives have a fitted effect of over 60% in size
#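 Cytotoxicity in the drug-sensitive parental line KB-3-1 was scored as loss of CellTiter-Glo luminescence following 72 h incubation with compound. Values come from curve fitting of normalized concentration-response data.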
# ELG1 DNA repair – blocks ELG1-dependent DNA repair in HEK293T cells | HEK293T ELG1-luciferase reporter, luminescence, 16 h; DNA damage induced by 5-fluorouridine | Potency, µM (doses to about 46.1 µM), most hits filed as inhibitors | 2.3% of 330,000 active | AID 504467; note: nearly all actives have a fitted effect of over 55% in size
#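 Luminescence from the luciferase reporter, measured 30 min after ONE-Glo reagent at room temperature, was the read-out. Beforehand, 2,000 cells per well were exposed for 16 hr at 37 °C to 5-fluorouridine together with compound or vehicle.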
# SW480 rereplic – DNA re-replication induction in SW480 cells; SW480 DNA re-replication, Hoechst DNA content imaging, 48 h; Potency, µM (titrated, usually from 46.1 µM), hits mostly activators; 1.8% of 340,000 active; AID 624297; note: nearly all actives have a fitted effect of over 55% in size
#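 250 cells/well; 23 nL cpd via pin tool; 48 hr, 37 C, 5% CO2; Hoechst 40 min; imager read of total nuclear intensity, ex 405/em 500-530 nm.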
# KB-V1 MDR tox – kills drug-selected multidrug resistant KB-V1 cells; KB-V1 MDR cells viability, CellTiter-Glo, 72 h; Potency, µM (series often up to 46.1 µM), hits mostly cytotoxic; 3.4% of 400,000 active; AID 1347076; note: nearly all actives have a fitted effect of over 60% in size
#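 qHTS viability screen in drug-selected KB-V1 MDR cells: 72 h compound treatment at 37 degrees C, ATP luminescence end point.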
# MCF10A rerep – induces DNA re-replication in MCF 10a normal breast cells | AID 624296 | 2.9% of 350,000 active | Potency, µM (doses to about 46.1 µM), usual class: activators | MCF 10A DNA re-replication, Hoechst nuclear intensity, 48 h; note: nearly all actives have a fitted effect of over 50% in size
# Hits are given with their value; . = inactive; ? = inconclusive; / = no result shown; [ ] = dose if it differs, or a comment. Calls come from the whole dose curve; as a rule, active = well fitted curve in the direction sought with a large enough effect; inconclusive = small, poorly fitted or top-dose-only effect, or another doubt; inactive = no such curve, though single readings can be large; an effect the other way counts as inactive or inconclusive.
SMILES,KB-3-1 cytotox,ELG1 DNA repair,SW480 rereplic,KB-V1 MDR tox,MCF10A rerep
Cc1ccc(/C=C2\CCC(C3CCCC3)C2=O)cc1 (configuration not stated),.,?,.,.,.
Cc1c(C(=O)N/N=C/C(C)C)[nH]c2c([N+](=O)[O-])cccc12,?,.,?,?,21µM
COc1cc(C2CC(=O)c3c([nH]c(C(=O)OCCOC(C)C)c3C)C2)cc(OC)c1OC (configuration not stated),.,10.3µM,.,.,.
CCOC(=O)c1sc(NC(=O)c2cccc(S(=O)(=O)N3CCc4ccccc43)c2)c(C#N)c1C,20.6µM,?,.,.,.
Cc1ccc(OCC(=O)N/N=C/C=C/c2ccco2)cc1,.,.,?,.,?
COc1cc2c(cc1OC)C(NC(=O)C(F)(F)F)CNC2=O (configuration not stated),.,12µM,.,.,.
O=[N+]([O-])c1cccc(-c2nc(-c3cccs3)c(-c3cccs3)[nH]2)c1,.,?,?,.,.
Cc1ccc(NC(=O)c2nc[nH]c2C(=O)NCCCNC(=O)c2[nH]cnc2C(=O)Nc2ccc(C)cc2)cc1,.,5.2µM,.,.,.
COc1ccc(C(=O)Nc2ccc(Cl)cn2)cc1Cl,.,?,?,.,18.4µM
CCOC(=O)c1cnc(SC)nc1Oc1cccc(NS(=O)(=O)c2ccc(F)cc2)c1,.,.,.,.,.
S=C(NCc1ccc2[nH]c3c(c2c1)CCCC3)Nc1ccccc1,.,.,?,.,20.6µM
COc1ccc(S(=O)(=O)N2CCCCCC2)cc1N(C)S(=O)(=O)c1ccccc1,.,?,.,?,11.6µM
CSc1cc(-c2ccccc2)n(Cc2ccccc2Cl)c(=O)c1C#N,4.61µM,?,6.51µM,?,3.66µM
Cc1nc(SCC(N)=O)[nH]c(=O)c1CCC(C)C,.,?,.[9.22 µM],.,.
CC(C)c1ccc(Cc2cn3cc(-c4cc5ccccc5oc4=O)nc3s2)cc1,0.581µM,/,/,?,/
COc1cc2ccccc2cc1C(=O)N(CCN(C)C)c1nc2ccc(Br)cc2s1,?,.,23µM,?,?
CCOCCCNC(=O)c1cc2c(=O)n3cccc(C)c3nc2n1C,?,.,0.651µM,.,?
CCCOC(=O)CCCC[C@H]1SC[C@@H](NC(=O)OC)[C@H]1NC(=O)OC,.,.,.,.,.
CCC(C(=O)NC1CCCC1)N(Cc1cccs1)C(=O)Cn1nnc(-c2ccc(OC)c(OC)c2)n1 (configuration not stated),.,18µM,.,.,.
COc1cc(OC)cc(C(=O)OC/C(O)=C(\C#N)c2nc3ccccc3[nH]2)c1,.,.,?,.,20.6µM
CCOc1ccc(N2C(=O)Nc3ccccc3C2(O)C(=O)NCc2ccccc2)cc1 (configuration not stated),.,.,.,.,.
CCn1nc(NC(=O)COC)c2cc3cc(C)ccc3nc21,.,?,23µM,.,.
O=c1[nH]c(/C=C/c2cccc3ccccc23)nc2ccccc12,.,?,?,.,?
Cc1cc(C)c(C#N)c(SCC(=O)Nc2nnc(-c3ccccc3)s2)n1,.,.,.,.,10µM
Cc1ccc(-c2cc(-c3ccccc3)nc(Cl)n2)cc1,.,?,?,.,.
SMILES,KB-3-1 cytotox,ELG1 DNA repair,SW480 rereplic,KB-V1 MDR tox,MCF10A rerep
O=C(c1cc(-c2ccccc2)nn1CC1CC(c2cccnc2)=NO1)N1CCOCC1 (configuration not stated),.,/,.,.,.
Cc1ccc(NS(=O)(=O)c2ccc(C(=O)N3CCN(c4ccccn4)CC3)cc2)cc1,?,15µM,.,?,?
O=C(Nc1ccc([N+](=O)[O-])cc1NC(=O)c1ccccc1)c1ccccc1,.,/,.,?,.
COC(=O)c1ccc(-c2n[nH]c(=O)c3ccccc23)cc1,.,?,.,.,.
COC(=O)c1cc(OC)c(OC)cc1NC(=O)c1ccc(C)cc1,.,?,.,3.3µM,.
Cc1ccc(NC(=O)N(Cc2ccc3c(c2)OCO3)Cc2cc3cc4c(cc3[nH]c2=O)OCCO4)cc1,.,20.6µM,.,.,.
CCc1nc(N)nc(N)c1-c1ccc(NCCN)c([N+](=O)[O-])c1,/,/,.,/,.
Cc1ccccc1OCC(=O)OCC(=O)NCCNC(=O)COC(=O)COc1ccccc1C,.,.,.,.,.
